Measurements reported in the supplement of paper PMC7380943.
± gives the standard deviation of the averaged measurements.

Tests used:
[1] = system: CLZ3 (HCA2 human fibroblast dual HR-NHEJ reporter); experiment: NHEJ repair efficiency (GFP+ cells) relative to control (log10 fold); higher = more non-homologous end joining; conditions: 5 µM; doxycycline 0.5 ug/mL
[2] = system: CLZ3 (HCA2 human fibroblast dual HR-NHEJ reporter); experiment: HR repair efficiency (tdTomato+ cells) relative to control (log10 fold); higher = more homologous recombination; conditions: 5 µM; doxycycline 0.5 ug/mL
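Throughout, for HR repair efficiency (tdTomato+ cells) relative to control: compound given one day before doxycycline, which switches on I-SceI endonuclease expression to create double-strand breaks within the integrated reporter.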
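Throughout, for NHEJ repair efficiency (GFP+ cells) relative to control: compound given one day ahead of doxycycline, which switches on I-SceI endonuclease to cut the chromosomally integrated reporter and create DSBs.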

SMILES	NHEJ repair efficiency (log10) [1]	HR repair efficiency (log10) [2]
O=C(/C=C/C=C/c1ccc2c(c1)OCO2)N1CCCCC1 [Piperine]	0.0542	0.0832
COc1cc2c(cc1O)C[C@H]1c3cc(O)c(OC)cc3CC[N@@+]1(C)C2 [Phellodendrine]	0.199	-0.099
CC1(C)CC[C@]2(C(=O)O[C@@H]3O[C@H](CO)[C@@H](O)[C@H](O)[C@H]3O)CC[C@]3(C)C(=CC[C@@H]4[C@@]5(C)CC[C@H](O[C@@H]6O[C@H](C(=O)O)[C@@H](O)[C@H](O)[C@H]6O[C@@H]6O[C@H](CO)[C@@H](O)[C@H](O)[C@H]6O)C(C)(C)[C@@H]5CC[C@]43C)[C@@H]2C1 [Chikusetsusaponin V]	0.0351	0.0384
CC1(C)CCC2(C(=O)OC3OC(CO)C(O)C(O)C3O)CCC3(C)C(=CCC4C5(C)CCC(OC6OC(C(=O)O)C(OC7OCC(O)C(OC8OC(CO)C(O)C(O)C8O)C7O)C(O)C6O)C(C)(C)C5CCC43C)C2C1 (stereo not given) [Oleanoside A]	-0.111	0.164
C/C=C(/C)C(=O)O[C@H]1c2cc(OC)c(OC)c(OC)c2-c2c(cc3c(c2OC)OCO3)C[C@H](C)[C@]1(C)O [Wuweizi Ester B]	-0.108	0.0267
O=C(/C=C/c1ccc(O)c(O)c1)OC1(C(=O)O)C[C@@H](O)C(O)[C@H](O)C1 (stereo not given in full) [1-Caffeoylquinic Acid]	-0.0477	0.0171
COc1cc(OC)c2ccc(=O)oc2c1 [Citropten]	0.137	0.0946
COc1ccc([C@@H]2CC(=O)c3c(O)cc(O[C@@H]4O[C@H](CO)[C@@H](O)[C@H](O)[C@H]4O[C@@H]4O[C@@H](C)[C@H](O)[C@@H](O)[C@H]4O)cc3O2)cc1O [Neohesperidin]	-0.0783	-0.11
COc1cc2c(cc1OC)[C@H]1[C@@H](C)c3ccc(OC)c(OC)c3CN1CC2 [Corydaline]	-0.196	-0.191
COc1ccc(-c2cc(=O)c3c(O)cc(O[C@@H]4O[C@H](CO[C@@H]5O[C@@H](C)[C@H](O)[C@@H](O)[C@H]5O)[C@@H](O)[C@H](O)[C@H]4O)cc3o2)cc1 [Linarin]	-0.0758	0.00777
C[C@@H]1C(=O)O[C@H]2C[C@@]34O[C@@H]5OC(=O)[C@H](O)[C@@]56[C@H](C(C)(C)C)[C@H](O)C(OC3=O)[C@]64[C@]21O (stereo not given in full) [Ginkgolide J]	0.0205	0.076
C[C@H]1[C@H](C)CC[C@]2(C(=O)O[C@@H]3O[C@H](CO[C@@H]4O[C@H](CO)[C@@H](O[C@@H]5O[C@H](C)[C@H](O)[C@@H](O)[C@H]5O)[C@H](O)[C@H]4O)[C@@H](O)[C@H](O)[C@H]3O)CC[C@]3(C)C(=CC[C@@H]4[C@@]5(C)C[C@@H](O)[C@H](O)[C@@](C)(CO)[C@@H]5CC[C@]43C)[C@H]12 [Asiaticoside]	-0.0035	-0.0111
Cc1cc(O)c2c(c1)C(=O)c1cc(O)cc(O)c1C2=O [Emodin]	-0.0237	0.049
CC1(C)CC[C@]2(C(=O)O[C@@H]3O[C@H](CO)[C@@H](O)[C@H](O)[C@H]3O)CC[C@]3(C)C(=CC[C@@H]4[C@@]5(C)CC[C@H](O[C@@H]6O[C@H](C(=O)O)[C@@H](O)[C@H](O)[C@H]6O[C@@H]6O[C@H](CO)[C@@H](O)[C@H](O)[C@H]6O)C(C)(C)[C@@H]5CC[C@]43C)[C@@H]2C1 [Ginsenoside Ro]	0.13	0.3
O=C(O)c1cc(O)c2c(c1)[C@@H]([C@H]1c3cc(C(=O)O)cc(O)c3C(=O)c3c(O[C@@H]4O[C@H](CO)[C@@H](O)[C@H](O)[C@H]4O)cccc31)c1cccc(O[C@@H]3O[C@H](CO)[C@@H](O)[C@H](O)[C@H]3O)c1C2=O [Sennoside B]	-0.162	0.0301
CC(C)=CCc1c(-c2ccc(O)cc2O)oc2c([C@H]3C=C(C)C[C@@H](c4ccc(O)cc4O)[C@@H]3C(=O)c3ccc(O)cc3O)c(O)cc(O)c2c1=O [Kuwanon G]	0.0109	0.129
O=C(CCc1ccc(O)cc1)c1c(O)cc(O)cc1O[C@@H]1OC(CO)[C@@H](O)[C@@H](O)C1O (stereo not given in full) [Phloridzin]	-0.0404 ± 0.071	0.0182 ± 0.039
COc1cc(CCC(C)=O)ccc1O [Zingerone]	0.275	0.257
CCCCCCCCCCCCCCCC(=O)OC [Methyl Palmitate]	0.0451	0.0601
O=C(O)/C=C/c1ccc(O)c(O)c1 [Caffeic acid]	0.0395	0.0424
